Only some compounds are listed: those with a hit (about 3.2% of all), similar ones and a draw of the others.
DYRK1A inh: blocks rat Dyrk1A kinase activity; ADP-Glo luminescence, NFATc1 peptide; 310,000 tested, 0.43% active; inhibition, % at 12.5 µM; Q63470; AID 504441; in the data active means inhibition above about 50%
esBAF inh: blocks esBAF chromatin remodeling in mouse ES cells | Bmi1-luciferase knock-in reporter, 24 h; 100% = twice the neutral-well signal | reporter increase, % at 12.5 µM | 350,000 tested, 2% active | AID 602393; in the data active means activation above about 40%; inconclusive means no clear call, values can overlap the other calls;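 further: a rise in the Bmi1 reporter signal indicates esBAF inhibition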
SMARCA2 act: SMARCA2 function activation, primary screen; MG213 cells, MMTV-luciferase reporter, dexamethasone, overnight; activation, % at 9.1 µM; 370,000 tested, 1% active; AID 652017; in the data active means activation above about 7.8%
Rtt109 HAT inh: inhibitors of Candida albicans Rtt109/Vps75 histone acetyltransferase; Q5AAJ8; purified Rtt109/Vps75, ThioGlo CoA-SH fluorescence, 4 h; 330,000 tested, 0.16% active; inhibition, % at 34.9 µM;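 active means inhibition of at least 50% in every replicate; inconclusive means best replicate reaches 50% inhibition but some replicates fall short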
dFosB activator: activators of mouse delta FosB homodimer. AID 493131. purified delta FosB, TAMRA-CDK5 oligo fluorescence polarization; percent of positive-control signal above neutral wells. activation, % at 25 µM. P13346. 340,000 tested, 0.99% active;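 active means mean activation above about 17%, with every replicate also reaching it, limit read from the data, passing the limit was not always enough; inconclusive means only one of the two conditions met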
CDK5 p35 inh: inhibitors of human CDK5/p35 kinase; Q00535+Q15078; Recombinant CDK5/p35, ADP-Glo luminescence, 60 min; inhibition, % at 10 µM; 330,000 tested, 0.01% active; AID 488839;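 active means highest replicate inhibition of at least 50% and at least 75% of replicates reaching 50%; inconclusive means only one of the two criteria met; inactive means both criteria failed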
Target sequence (Q00535 whole entry, looked up): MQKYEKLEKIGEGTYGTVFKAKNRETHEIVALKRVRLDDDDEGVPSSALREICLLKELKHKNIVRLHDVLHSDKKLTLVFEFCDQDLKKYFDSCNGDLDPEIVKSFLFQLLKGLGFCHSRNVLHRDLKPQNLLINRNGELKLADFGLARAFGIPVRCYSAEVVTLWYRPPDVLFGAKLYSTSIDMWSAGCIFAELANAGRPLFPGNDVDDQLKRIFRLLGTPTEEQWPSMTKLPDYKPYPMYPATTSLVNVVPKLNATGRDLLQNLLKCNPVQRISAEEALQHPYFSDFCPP
Target sequence (Q15078 whole entry, looked up): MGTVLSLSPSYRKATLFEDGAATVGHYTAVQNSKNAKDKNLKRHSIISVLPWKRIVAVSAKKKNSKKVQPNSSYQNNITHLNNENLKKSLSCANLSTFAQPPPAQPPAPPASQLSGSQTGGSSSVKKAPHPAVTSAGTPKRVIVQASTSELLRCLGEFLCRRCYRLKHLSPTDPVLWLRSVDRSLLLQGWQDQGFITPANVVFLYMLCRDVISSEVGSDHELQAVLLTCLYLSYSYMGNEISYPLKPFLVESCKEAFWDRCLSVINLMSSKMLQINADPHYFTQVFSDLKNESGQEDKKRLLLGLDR
SMARCA2 conf: SMARCA2 activation, confirmation screen; shares compounds with SMARCA2 act; MG213 cells, MMTV-luciferase with dexamethasone, luminescence, overnight; MG213 cells expressing E1A, Rb sequestered; DMSO wells 0%, reference activator 100%; activation, % at 9.1 µM; 3,500 tested, 30% active;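 active means activation above its plate's cutoff, the mean activation of tested wells plus 3 SD, cut at about 7.9% in these data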
VP16 Luc act: counter-screen for SMARCA2 activators: GAL4-VP16 luciferase reporter activation; shares compounds with SMARCA2 act; HEK293 GAL4-VP16 pG5luc reporter, luciferase luminescence; scaled: DMSO wells 0%, SAHA wells 100%; activation, % at 9.1 µM; 3,500 tested, 41% active; AID 686939;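 active means activation above the solvent-only control well mean plus 3 SD, averaged across control plates, cut at about 5.2% in these data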
Large screens that a line does not name were inactive (follow-up assays come after a bar, where shown).

CO[C@H]1CC[C@@H]2CCN(C)C(=O)C[C@@H](c3ccccc3)CN(C)C(=O)c3cccc(C#N)c3OC[C@H]1O2	none (no result: DYRK1A inh, SMARCA2 act, Rtt109 HAT inh, dFosB activator, CDK5 p35 inh)
CO[C@@H]1CN(C)C(=O)c2ccc(NC(=O)C3CCC3)cc2OC[C@@H](C)N(C(=O)CN(C)C)C[C@@H]1C	none (no result: DYRK1A inh, SMARCA2 act, Rtt109 HAT inh, dFosB activator, CDK5 p35 inh)
Cc1cc2cc(OCc3ccccc3)ccc2n1C	SMARCA2 act 12.8 | SMARCA2 conf inactive | VP16 Luc act 8.1
CN1CCN(C(=O)C[C@@H]2CC[C@H]3[C@H](COc4ccc(NC(=O)C5CCOCC5)cc4C(=O)N3C)O2)CC1	none (no result: DYRK1A inh, SMARCA2 act, Rtt109 HAT inh, dFosB activator, CDK5 p35 inh)
NNC(=O)c1nnsc1-c1csnn1	SMARCA2 act 9.1 (no result: DYRK1A inh, esBAF inh) | SMARCA2 conf inactive | VP16 Luc act inactive
CCN(Cc1ccncc1)C(=O)c1cc(COc2ccc(C)c(C)c2)on1	none
O=C(/C=C/Nc1ccc(Oc2ccccc2Cl)cc1)c1ccco1	none (no result: esBAF inh)
Cc1cccc(C(=O)O/N=C(\N)c2ccc(Cl)cc2)c1	SMARCA2 act 9.0 (no result: esBAF inh) | SMARCA2 conf inactive | VP16 Luc act inactive
O=C(NC(=S)Nc1ccccn1)c1ccco1	SMARCA2 act 8.8 (no result: esBAF inh) | SMARCA2 conf 12 | VP16 Luc act 8.6
COc1ccc(-c2ccc3c(c2)[C@@H]2[C@@H](CCN2S(=O)(=O)c2ccccc2C)[C@H](CO)N3)cc1	none (no result: DYRK1A inh, SMARCA2 act, Rtt109 HAT inh, dFosB activator, CDK5 p35 inh)
Cc1cc(C(=O)N/N=C/c2cn(C)nc2C)c2ccccc2n1	none
CO[C@@H](CN(C)S(=O)(=O)c1ccc(C)cc1)[C@H](C)CN(Cc1ccccc1Cl)[C@H](C)CO	none (no result: DYRK1A inh, SMARCA2 act, Rtt109 HAT inh, dFosB activator, CDK5 p35 inh)
Cc1cc(C)nc(Nc2ccccc2Cl)n1	SMARCA2 act 12 | SMARCA2 conf inactive | VP16 Luc act inactive
COc1ccc(C)cc1-n1cnnn1	SMARCA2 act 8.1 (no result: esBAF inh) | SMARCA2 conf inactive | VP16 Luc act inactive
C[C@H]1CN([C@@H](C)CO)C(=O)c2cccc(NS(C)(=O)=O)c2O[C@H]1CN(C)Cc1ccncc1	none (no result: DYRK1A inh, SMARCA2 act, Rtt109 HAT inh, dFosB activator, CDK5 p35 inh)
Nc1ccccc1C(=O)NCc1ccc(Cl)cc1	SMARCA2 act 8.1 (no result: esBAF inh) | SMARCA2 conf inactive | VP16 Luc act inactive
O=C(COC(=O)c1n[nH]c2ccccc12)NC(=O)NC1CCCC1	none
Cc1c(/C=N/NC(=O)c2ccc(Br)o2)cnn1C	SMARCA2 act 14 (no result: esBAF inh) | SMARCA2 conf inactive | VP16 Luc act inactive
C=CCn1c(-c2c(C)nc3cc(C)ccn23)n[nH]c1=S	SMARCA2 act 9.1 (no result: esBAF inh) | SMARCA2 conf inactive | VP16 Luc act inactive
CC(C)c1c(C(=O)Nc2ccccc2)c(-c2ccccc2)c(-c2ccc(F)cc2)n1CC[C@@H](O)C[C@@H](O)CC(=O)O	SMARCA2 act 17.5 (no result: DYRK1A inh, Rtt109 HAT inh, dFosB activator, CDK5 p35 inh) | SMARCA2 conf 12.8 | VP16 Luc act inactive
C[C@@H]1CN([C@H](C)CO)S(=O)(=O)c2ccc(C#CC3CC3)cc2O[C@H]1CN(C)Cc1ccc(F)cc1	none (no result: DYRK1A inh, SMARCA2 act, Rtt109 HAT inh, dFosB activator, CDK5 p35 inh)
CCCn1nnnc1NC(=O)c1cc(Br)ccc1OC	none (no result: esBAF inh)
Cc1ccc(-n2cc(C(=O)c3ccccc3O)cn2)cc1	none
CCOC(=O)C1=C(C)NC(=O)C(C#N)C1c1ccncc1 (configuration not stated)	SMARCA2 act 9.8 | SMARCA2 conf inactive | VP16 Luc act inactive
CC(C)CC#Cc1ccc2c(c1)O[C@H](CN(C)C(=O)Cc1ccccc1)[C@H](C)CN([C@H](C)CO)S2(=O)=O	none (no result: DYRK1A inh, SMARCA2 act, Rtt109 HAT inh, dFosB activator, CDK5 p35 inh)
O=C(C[C@@H]1CC[C@@H]2[C@H](COC[C@H](O)CN2C(=O)Nc2ccc(Cl)cc2)O1)NC1Cc2ccccc2C1	none (no result: DYRK1A inh, SMARCA2 act, Rtt109 HAT inh, dFosB activator, CDK5 p35 inh)
CNc1nc(C)nc(-c2ccccc2O)n1	SMARCA2 act 8.7 | SMARCA2 conf inactive | VP16 Luc act 5.1
C[C@@H]1CN([C@H](C)CO)S(=O)(=O)c2ccc(-c3ccc(F)cc3)cc2O[C@H]1CN(C)C(=O)C1CC1	none (no result: DYRK1A inh, SMARCA2 act, Rtt109 HAT inh, dFosB activator, CDK5 p35 inh)
CO[C@@H]1CN(C)C(=O)c2cc(NC(=O)C3CCCC3)ccc2OC[C@H](C)NC[C@@H]1C	none (no result: DYRK1A inh, SMARCA2 act, Rtt109 HAT inh, dFosB activator, CDK5 p35 inh)
CC(C)C1N=C2c3ccccc3N=C(SCC(=O)NCCc3ccc(S(N)(=O)=O)cc3)N2C1=O (configuration not stated)	SMARCA2 act 9.4 (no result: Rtt109 HAT inh) | SMARCA2 conf inactive | VP16 Luc act inactive
Cc1ccc(S(=O)(=O)NC(=O)NC(C)c2ccc(F)cc2)cc1 (configuration not stated)	SMARCA2 act 8.0 | SMARCA2 conf inactive | VP16 Luc act inactive
CCOc1ccc(-n2c(=O)c3sccc3n(CC(=O)NC3CCCCC3)c2=O)cc1	dFosB activator inconclusive
Cc1ccc(S(=O)(=O)NC(=O)NC(C)Cc2ccccc2)cc1 (configuration not stated)	none
COc1cc2c(cc1OC)C(CSc1ccccc1C(=O)O)=NC(C)(C)C2	SMARCA2 act 9.3 (no result: esBAF inh) | SMARCA2 conf 9.4 | VP16 Luc act 5.8
CCCN(C)C[C@@H]1OCCCC[C@@H](C)Oc2ccc(NC(=O)C3CCCCC3)cc2C(=O)N([C@H](C)CO)C[C@@H]1C	none (no result: DYRK1A inh, SMARCA2 act, Rtt109 HAT inh, dFosB activator, CDK5 p35 inh)
Clc1ccc(-n2ncc3c(NCc4ccccn4)ncnc32)cc1	esBAF inh 67.9, SMARCA2 act 11.5 | SMARCA2 conf 11.3 | VP16 Luc act 6.0
O=C(COC(=O)c1ccco1)Nc1nc2c(F)c(F)c(F)cc2s1	none
COc1nc(N=C(N)N)nc2ccc(C)cc12	SMARCA2 act 8.8 (no result: DYRK1A inh, esBAF inh, Rtt109 HAT inh, dFosB activator, CDK5 p35 inh) | SMARCA2 conf 42.8 | VP16 Luc act inactive
O=C(c1ccccc1)c1coc2ccc(O)c(Cl)c12	esBAF inh inconclusive
c1ccc2c(NCCCN3CCOCC3)c3ccccc3nc2c1	SMARCA2 act 15.3 (no result: DYRK1A inh, esBAF inh, Rtt109 HAT inh, dFosB activator, CDK5 p35 inh) | SMARCA2 conf 27.7 | VP16 Luc act inactive
CC(C)CC#Cc1cnc2c(c1)C(=O)N([C@H](C)CO)C[C@@H](C)[C@H](CN(C)C(=O)c1ccc(F)cc1)O2	none (no result: DYRK1A inh, SMARCA2 act, Rtt109 HAT inh, dFosB activator, CDK5 p35 inh)
Cc1ccc(C(=O)N2CCCC2)cc1S(=O)(=O)N1CCOCC1	none (no result: DYRK1A inh, esBAF inh)
CN1CCN(Cc2nc3ccccc3c(=O)n2Cc2nc(-c3ccc([N+](=O)[O-])cc3)cs2)CC1	SMARCA2 act 17.2 (no result: esBAF inh) | SMARCA2 conf 43.8 | VP16 Luc act inactive
Fc1cccc(CSc2ccc(-c3ccco3)nn2)c1	esBAF inh 66, SMARCA2 act 15 | SMARCA2 conf 13 | VP16 Luc act 5.5
COc1cccc(CC(=O)Nc2ccc(S(=O)(=O)Nc3nccs3)cc2)c1	SMARCA2 act 8.4 | SMARCA2 conf inactive | VP16 Luc act inactive

Screens: PubChem, several laboratories
